Reference: the supplement of paper PMC6555819

System: VDR:RXRa (NR concentration 270 nM, RXRa partner concentration 90 nM)
Experiment: PBM binding z-score (relative to random genomic background probes); higher = stronger binding; sequences stand for … in GC…GCGATTGACAGCGTAGAATGAAGG
Method: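 Protein-binding microarray (Agilent 4x180K custom design, double-stranded 60-nt probes: 5' GC cap, 34-nt variable region, 24-nt constant primer region; full probe sequence given). Purified or IVT nuclear receptor:RXRα heterodimers (3:1 NR:RXRα, mostly 270:90 nM) or homodimers were incubated for 1 h in PBS with 2% milk and no ligand, then detected with Alexa488 antibodies. Fluorescence from o1-orientation probes (~5 replicates averaged) was converted to z-scores against 500 random hg19 background probes. Variable regions are seed direct-repeat (DR0–DR5) sites, all their single-nucleotide variants and half-site ablations.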

Sequence | PBM binding z-score
GCGACTGGGGCAAAGCAGGTTACAATAAGGTTGG | 0.294
AAACCAAGGTGATCGTGAGGTCGTTGATACTAAC | 3.21
TAGCCTAGGTCATTCAGCGGCCAGTATAGAAAGC | 2.62
TCTAGTTGGTCAAAGGTGACACACTCGAAATGCG | 1.92
TGAATGAGGTTACAAGATCAGGGAACGTTGCAAA | 0.984
TCTTGTAGATCAAGCAGGTTAAGTAAGCCTGAGT | 0.507
TCTCGGAGGACGCGAAAGGTCAGAGCTCGACATC | 2.8
TTACCAAGGTGAAGGTCGTTAATCCCTCTGTAGA | 1.16
TTACCAAGGTGAAGGTAGTTGATCCCTCTGTAGA | 0.0573
CCTTACGGGTCACTCCAGGTTAAAGCATCGGAGT | 4.34
ATCTCTAGGTAAAAGTTGAGTGAATCCCGAGGAT | -0.00666
TCATATAGGTAAATGCTAGGTGAAAGTTCGATCT | 1.22
TCTATTAGTTGAAGGGTAACCGACGAGTCCGTTT | 1.2
AGTCAGAGTTCAGGACGAGGTAACGTAAAGCACG | 3.77
GGAACTAGGGCAAGTTGATAGCAGAGTTTGATGG | -0.183
TTATATAGGTAATACAGGTGAAAGTCGGCATCTA | 0.727
CCTAGTTGGTCAAGGTCACAGACGCTATAGGTAC | 4.29
GCTAGATGGTCAGTAAAAGGTCACACACCGGTCG | 3.91
ACTCGGAGGACAAAGGTCGGAGCTACGCCAGTGA | 0.947
CCTAGCAGGCCAATATGGGTCACTCAAGGCTTGA | 0.862

Sequence | PBM binding z-score
CTCGAAAGGTCGTGCTCAGGTGAGAATACCAAAC | 3.39
GCAGACAGGTGAAACGGAGGTAACTCAGGGTGGC | -0.2
CCTTACGGGTCACTGACAGGATATAGCATTTGGA | 3.36
CCGAGTAGGTTATCGGGCATTCAGGCAACGGTGA | -0.386
AGAATGAGGTTATACGTAGATCAGGGAGGAAAGT | 1.33
ACTAGCAGGCCAAGGGTCACTGAAGATTAGTCCG | 2.81
GCGACTGGGGCATCAGAAGGTTACCATAACTTAA | 0.169
ACTAGCAGGCCAAGTTTGGGTCTCTCAAACAAAG | -0.766
ATCGAAAGGTCGTGAGGTGAGTAAACAGAAAGGC | 3.3
TAGCCTAGGTCCTGGGCCAGTATACCACGCGAAC | -0.679
GGAATGAGGGCAAAGTTGATAGCATCTGTCGACG | 1.82
TCTAATTGGTCAAAGGTCACACACTCGAAATGCG | 5.62
ACAGACAGGTGAGTGAAGGTTACTCAGCTGGACG | 0.088
GCTATTAGATGAAAGGGCAACCGAATGATTCTCG | 0.125
AGAACGAGGGCACGCTGAGGTGATAGCAGAGTAG | 1.78
GCTGCTAGGTCAACTGATGGTCAGCTCAAGCTCG | 1.59
CCTGCTAGGTCATGGACAGCTAATCTACAGTATG | 1.56
TATACAGGGTGAAAGGCCAGAGTACGAATGTCGA | 0.682
CGTACTGGGCCAAGGTCATTGATCAGTCAAAGCA | 3.3
CCTCAGAGGACAACAGGAGGTCAGAGCTGCCAGA | 2.34
